Most compounds without a hit are left out; they make up all but 17% or so of the library.
DT40 TDP1 CPT = DT40-hTDP1 cell growth loss with CPT | 420,000 compounds, 12% hits | AID 686979 | chicken DT40 Tdp1-/-;hTDP1 cells + 20 nM CPT, ATP luminescence, 48 h | Potency, µM (series often up to 46.2 µM), without a hit: at the top dose activity change, negative = growth inhibition, usual class: inhibitors; also: % is scaled to controls: 0 for no effect and ±100 for the full control effect; nearly all actives have a fitted effect of over 55% in size
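Chicken DT40 Tdp1-/- cells stably complemented with human TDP1 were seeded at 400 cells/well in medium containing 20 nM camptothecin, exposed to pin-transferred compounds, and grown at 37 °C for at least 48 hr. Viability was read as ATP luminescence.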
TGFb inhibitor = inhibitors of TGF-b signaling; HepG2 CAGA-GFP TGF-b/SMAD3 reporter, GFP fluorescence, 18 h; TGF-beta stimulated, 500 pg/mL final; Potency, µM (titrated, usually from 46.1 µM), without a hit: at the highest dose activity, negative = inhibition, most hits filed as inhibitors; 410,000 compounds, 1.2% hits; also: % is scaled to controls: 0 for no effect and ±100 for the full control effect; nearly all actives have a fitted effect of over 65% in size
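TGF-beta reporter screen: HEPG2 CAGA-GFP, 1% FBS, 500 pg/mL TGF-beta final, 18 h; per-cell GFP summed per well; curves fitted and categorized by class.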
HT1080-NT tox = kills 2HG-producing HT-1080-NT fibrosarcoma cells; HT-1080-NT fibrosarcoma viability, CellTiter-Glo ATP luminescence, 48 h; Potency, µM (doses to about 46.1 µM), for the others: at the highest dose activity, negative = less viability, usual class: cytotoxic; 360,000 compounds, 1.6% hits; AID 686970;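 also: NT is the 2HG producing partner of a matched IDH1 knockdown line; 0% = DMSO-treated cells and -100% = media-only wells without cells; nearly all actives have a fitted effect of over 55% in size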
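HT-1080-NT fibrosarcoma cells (2HG-overproducing), 750 cells/well in RPMI with 5% FBS, dosed after 2 h and incubated 48 h at 37C. CellTiter-Glo luminescence normalized to DMSO and no-cell wells; concentration-response curves fitted and classed.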
HepG2 viability = counter-screen for TGF-b inhibitors: cytotoxicity in HepG2 cells; HepG2 CAGA-GFP viability, ATP luminescence, 18 h; Potency, µM (titrated, usually from 46.1 µM), for inactives: at the top dose activity change, negative = cytotoxicity, actives largely listed as cytotoxic; 410,000 compounds, 0.76% hits; AID 588856
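HepG2 CAGA-GFP cells (1000/well, DMEM with 1% FBS) received compound, then TGF-beta at 500 pg/mL final, and were incubated 18 hours at 37 degrees C. Viability was read by CellTiter-Glo luminescence. Media-only wells were set as complete cell-killing and DMSO as no toxicity.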
HT1080 IDH1KD tx = HT-1080 IDH1 knockdown cell toxicity (counter line); Potency, µM (top dose mostly 46.1 µM), inactives show at the highest dose activity, negative = toxicity, most hits filed as cytotoxic; 360,000 compounds, 2% hits; HT-1080 IDH1 knockdown viability, ATP luminescence, 48 h;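 also: 0% = DMSO wells and -100% = cell-free medium wells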
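IDH1KD HT-1080 cells, 750/well, RPMI + 5% FBS; compound pinned after 2 h settling; 48 h, 37 °C; CellTiter-Glo luminescence; % activity normalised to DMSO and no-cell wells; curves fitted, classed by r2 and efficacy.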
DT40 TDP1 no CPT = qHTS for Inhibitors of human tyrosyl-DNA phosphodiesterase 1 (TDP1): qHTS in cells in absence of CPT | DT40 Tdp1-/- hTDP1 cells, no CPT, ATP luminescence, 48 h | Potency, µM (highest dose often 46.2 µM), for inactives: top-dose activity change, negative = growth inhibition, usual class: inhibitors | 420,000 compounds, 15% hits; also: % is scaled to controls: 0 for no effect and ±100 for the full control effect; nearly all actives have a fitted effect of over 55% in size
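Stably hTDP1-transfected Tdp1-null chicken DT40 cells were treated with library compounds minus camptothecin and grown for at least 48 hr at 37 °C, after which cellular ATP was quantified by luminescence.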
An asterisk follows results filed as active; ? = inconclusive; / = not tested or not shown; [ ] = another dose, or the depositor's remark. Calls follow the shape of the dose curve; as a rule, active = well fitted curve in the direction sought with a large enough effect; inconclusive = small, poorly fitted or top-dose-only effect, or another doubt; inactive = no such curve, though single readings can be large; an effect the other way counts as inactive or inconclusive. Potency is read from the fitted curve at half-maximal effect.

SMILES	DT40 TDP1 CPT	TGFb inhibitor	HT1080-NT tox	HepG2 viability	HT1080 IDH1KD tx	DT40 TDP1 no CPT
COc1ccc(C(=O)Oc2cc3c4c(c2)C(C)=CC(C)(C)N4C(=O)C3=O)cc1OC	4.6µM*	2%	0%	-8%	-4%	3.3µM*
Cc1ccc(CN(Cc2ccco2)C(=O)COc2ccc(C(C)C)cc2)cc1	?	?	/	-56%	/	?
COc1ccc(/C=C/C(=O)OCC(=O)N2CCCCCC2)c(OC)c1	?	-14%	0%	0%	-2%	?
Cc1ccc(NC(=O)CN2C(=O)CC(c3ccc(C)c(C)c3)=Nc3ccccc32)cc1	21µM*	-17%	/	-12%	/	18µM*
CN(C)S(=O)(=O)c1ccc(N2C(=O)CC2(/C=C/c2ccccc2)C(=O)NC2CCCC2)cc1 (stereo not drawn)	?	-1%	2%	4%	-9%	?
Cc1ccc(N=C2NC(=O)/C(=C/C=C/c3ccco3)S2)cc1	?	?	3%	-1%	7%	23µM*
Cc1cc(CNC(=O)COc2ccc(F)cc2F)c2ccccc2n1	?	-2%	-26%	-1%	-10%	?
Cc1ccc(C)c(N2CCN(c3nc4ccc(C(=O)c5ccccc5)cc4n4cnnc34)CC2)c1	?	15%	/	8%	/	?
CC(C)C[C@H]1CN(CCCC[C@H]2CNC(=O)C(=O)N2Cc2ccccc2)C(=O)C(=O)N1CCc1ccc(O)cc1	1%	/	17%	/	?	-11%
COc1ccc(NC(=O)C(=O)NCC2CCCN2S(=O)(=O)c2cc(C)ccc2C)cc1 (stereo not drawn)	4.1µM*	0%	?	-20%	18µM*	2.6µM*
Cc1ccc(N(Cc2ccccc2)C(=O)c2cccc(S(=O)(=O)N3CCOCC3)c2)cc1	?	17%	-3%	-9%	-2%	21µM*
O=C(O)c1cccc(NC(=S)NC(NC(=O)c2cccc([N+](=O)[O-])c2)C(Cl)(Cl)Cl)c1 (stereo not drawn)	2%	2%	7%	34%	7%	1%
CS(=O)(=O)N1CCC(Oc2cccc(C(=O)NCCCC3CCCC3)c2)CC1	?	?	8%	-27%	-1%	21µM*
COC(=O)c1ccc(Oc2ccc(S(=O)(=O)N3CCCCC3)cc2N)cc1	?	-23%	?	-23%	-15%	16µM*
Cc1nc2cc(Cl)ccc2c(=O)n1Cc1ccncc1	2%	16%	2%	3%	2%	-1%
Cc1ccc(C)c(N2CCN(C(=O)CCS(=O)(=O)c3ccc4c(c3)NC(=O)C(C)S4)CC2)c1 (stereo not drawn)	23µM*	?	-5%	-22%	0%	15µM*
Cc1ccccc1C(=O)Nc1cccc(OCc2cc(=O)n3cccc(C)c3n2)c1	?	1%	/	2%	/	?
CCc1nnc(NC(=O)c2oc3ccc(Br)cc3c2C)s1	8%	-6%	10%	-1%	21%	?
Cc1cc(C)c(S(=O)(=O)c2c(C)cccc2C)c(OCC(C)C)n1	23µM*	?	-11%	5%	-7%	13µM*
O=c1c2ccccc2nc(-c2ccccc2)n1Cc1ccc(Cl)cc1	?	0%	-20%	-19%	-17%	?
Cc1nc2c(=O)n(C)c(=O)n(C)c2nc1Cl	0.58µM*	7.1µM*	9.2µM*	11µM*	5.8µM*	1.2µM*
CCC(CC)C(=O)N(C)c1c(C)nc2c(OCC(=O)N(C)C)cccn12	-15%	-1%	?	-2%	12%	0%
COc1cccc(CNC(=O)Cn2c(=O)n3nc(-c4cccc(F)c4)nc3c3ccccc32)c1	-6%	3%	/	14%	/	-13%
CCc1ccc(CN(C)C(=O)c2cc(COc3c(F)cccc3F)on2)cc1	23µM*	-6%	7%	6%	17%	16µM*
COc1ccc(C(=O)N2CCC3(CCN(C(=O)Nc4cccc(C#N)c4)CC3)CC2)cc1	5%	/	/	/	/	?
SMILES	DT40 TDP1 CPT	TGFb inhibitor	HT1080-NT tox	HepG2 viability	HT1080 IDH1KD tx	DT40 TDP1 no CPT
CCN(CC)CCCN(C(=O)c1cccs1)c1nc(-c2ccc(OC)cc2)cs1	18µM*	-20%	?	-44%	?	21µM*
Cn1c(=O)n(C)c2cc(NS(=O)(=O)c3ccc(C(C)(C)C)cc3)ccc21	18µM*	-24%	-22%	-8%	?	18µM*
Cn1nc(C(=O)N2CCN(C(c3ccccc3)c3ccccc3)CC2)c2ccccc2c1=O	23µM*	-17%	?	-3%	?	?
Cc1cccc(-c2nc(NCCCN(C)C)c3ccccc3n2)c1	?	7%	?	-8%	?	?
O=C(CCCN1C(=O)c2cccnc2Oc2ccc(Cl)cc21)NCc1ccccc1F	?	0%	/	-25%	/	?
CC(C)c1ccc(NC(=O)CN2CCN(c3ccccn3)CC2)cc1	-24%	-6%	9%	-17%	3%	-11%
COc1ccc([C@H]2N[C@]3(CCCN(Cc4ccc(Cl)cc4)C3=O)[C@H]3C(=O)N(Cc4ccccc4)C(=O)[C@@H]23)cc1	18µM*	7%	-14%	-34%	-21%	23µM*

Screens (PubChem BioAssay)
